Calls of active or inactive are those of the source. Unless noted, no rule for the calls is given here.
Assays:
[1] = P. berghei load reduction in hepatocytes – cell-based, HepG2, luciferase luminescence, HepG2 viability, primary screen (AID 624349; in the data active = parasite load remaining mostly below about 12%, no sharp cut-off; inactive = mostly above about 10%;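 also: 100% = mean of DMSO negative control wells on the same plate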); conditions: P. berghei liver stage in HepG2, luciferase luminescence, concentration not given here; parasite load remaining: stronger effect = lower value; viability: measured here: HepG2 viability without parasites
[2] = signal quenchers or enhancers, Cy5 substrate/SSB – biochemical, NIH Clinical Collection, E. coli SSB, artefact control for HCV NS3 helicase inhibitor project (AID 743268); conditions: Cy5-oligo bound E. coli SSB, fluorescence interference
[3] = test system: Hepatitis C virus NS3 helicase; experiment: blockers of NS3h binding to DNA – biochemical, fluorescence polarization, NIH Clinical Collection, primary screen (AID 743270); conditions: NS3 helicase binding to Cy5-dT15 DNA, stronger effect = higher value, concentration not given here
[4] = biological target: Single-stranded DNA-binding protein (Escherichia coli (strain K12)) (UniProt P0AGE0); experiment: SSB-ssDNA binding inhibitors – biochemical, fluorescence polarization, NIH Clinical Collection, counter-screen for HCV NS3 helicase inhibitor project (AID 743271; in the data active = inhibition above about 28%); conditions: E. coli SSB-DNA binding, stronger effect = higher value, concentration not given here
[5] = compounds distorting NS3 helicase fluorescence signal – biochemical, NIH Clinical Collection, artefact control for HCV NS3 helicase inhibitor project (AID 743272); conditions: fluorescence interference counterscreen, HCV NS3 helicase assay; stronger effect = lower value;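 also: HCV NS3 helicase with a Cy5 labelled single stranded DNA probe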
[6] = test system: Neuropilin-2 / VEGF-C interaction (human); experiment: small molecules blocking Neuropilin-2/VEGF-C interaction – biochemical, microplate binding format, z-score (AID 743281); conditions: microplate NRP2/VEGF-C binding assay; stronger effect = lower value
[7] = modulation of C. elegans fzo-1 (AID 1259413);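 also: fzo-1 mutant C. elegans worms in liquid wells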; conditions: C. elegans fzo-1 modulator screen, mean read-out; stronger effect = higher value
[8] = viability loss with induced miR-34 in A549 – imaging, A549 dox-inducible miR-34, nuclei and caspase counts, primary screen (AID 1347080;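 active = compounds whose cell count with miR-34 switched on is under 0.7 times the count with it off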); conditions: A549 miR-34 inducible, Hoechst nuclei count, 48 h
[9] = galactose survival enhancers in mitochondrial complex I cybrids – cell-based, galactose medium, ATP luminescence, primary screen (AID 1645843;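 active = z-score of at least 1.8 in each of two replicates, scored against plate mean and spread of sample wells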;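 also: positive z means more ATP and so rescue of galactose-driven cybrid death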); conditions: complex I mutant cybrid cells, 72 h, stronger effect = higher value
[10] = test system: F380Y; experiment: BK channel mutant inhibitors and activators – cell-based, U2OS BacMam, thallium flux, beta subunits, selectivity assay, profiling panel (AID 1259406;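 active = thallium flux through the channel raised or lowered by more than 3 SD from vehicle-only wells, actives on both sides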;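 also: initial slope of Thallos dye fluorescence rise after thallium is added; log ratio against the mean of 0.3% DMSO vehicle wells on the same plate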); conditions: U2OS BacMam BK variants, at 30 µM
[11] = test system: F380Y/beta1; experiment: as above; conditions: U2OS BacMam BK variants, at 30 µM
[12] = test system: F380Y/beta2Delta; experiment: as above; conditions: U2OS BacMam BK variants, at 30 µM
[13] = test system: F380Y/beta4; experiment: as above; conditions: U2OS BacMam BK variants, at 30 µM
[14] = biological target: Calcium-activated potassium channel subunit alpha-1 (Homo sapiens) + Leucine-rich repeat-containing protein 26 (Homo sapiens) (UniProt Q12791+Q2I0M4); experiment: as above; conditions: U2OS BacMam BK variants, F380Y/Slo1WT/gamma1, at 30 µM
[15] = test system: R275C; experiment: as above; conditions: U2OS BacMam BK variants, at 30 µM
[16] = test system: R275C/beta1; experiment: as above; conditions: U2OS BacMam BK variants, at 30 µM
[17] = test system: R275C/beta2Delta; experiment: as above; conditions: U2OS BacMam BK variants, at 30 µM
[18] = test system: R275C/Slo1WT/beta2; experiment: as above; conditions: U2OS BacMam BK variants, at 30 µM
[19] = EMT-state selective cytotoxicity in co-culture – imaging, PC-3E GFP, TEM4-18 mCherry, primary screen (AID 1345086;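 active = compounds killing one labelled cell type while sparing the other, by normalised counts and ratio limits, not self-fluorescent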;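 also: cells exposed to compound for 72 h before imaging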;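 as to red/green cell ratio (normalised): normalised mesenchymal count divided by normalised epithelial count so high means epithelial killing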); conditions: PC-3E GFP / TEM4-18 mCherry co-culture, imaging cell counts, at 1 µM
[20] = measured here: relative caspase fold change +Dox/-Dox
[21] = measured here: total cells with miR-34 induction, stronger effect = lower value
[22] = measured here: total cells without miR-34 induction

Sequence of Calcium-activated potassium channel subunit alpha-1 (Homo sapiens) + Leucine-rich repeat-containing protein 26 (Homo sapiens) (Q2I0M4 whole entry, looked up, one chain of several): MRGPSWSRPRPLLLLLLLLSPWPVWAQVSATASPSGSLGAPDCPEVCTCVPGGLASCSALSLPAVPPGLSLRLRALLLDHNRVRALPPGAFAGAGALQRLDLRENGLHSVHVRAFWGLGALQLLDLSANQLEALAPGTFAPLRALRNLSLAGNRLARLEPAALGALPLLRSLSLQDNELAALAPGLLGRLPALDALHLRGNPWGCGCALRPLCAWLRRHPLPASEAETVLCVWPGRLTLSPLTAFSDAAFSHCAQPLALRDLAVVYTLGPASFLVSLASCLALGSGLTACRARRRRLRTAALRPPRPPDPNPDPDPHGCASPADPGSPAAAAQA

Structure (SMILES): c1cncc(C2CCCN2)c1 (stereo unspecified)
- parasite load remaining [1]: 96.8% (inactive)
- viability [1]: 74.2%
- fluorescence ratio [2]: 1.01 (inactive)
- inhibition [3]: -1.98% (inactive)
- inhibition [4]: -1.64% (inactive)
- fluorescence ratio [5]: 0.95 (inactive)
- z-score [6]: -0.685 (inactive)
- mean signal [7]: 296 (inactive)
- fold change ([8]; stronger effect = lower value): 0.916 (inactive)
- fold change [8, 20]: 2.18
- cell count [8, 21]: 9590
- cell count [8, 22]: 10500
- z-score [9]: 0.385 (inactive)

Structure (SMILES): Oc1cc2c(cc1O)[C@H]1c3ccccc3CN[C@@H]1CC2
- parasite load remaining [1]: 31.6% (inactive)
- viability [1]: 68.7%
- fluorescence ratio [2]: 0.94 (inactive)
- inhibition [3]: -5.46% (inactive)
- inhibition [4]: -4.33% (inactive)
- fluorescence ratio [5]: 0.91 (inactive)
- z-score [6]: -4.26 (active)
- mean signal [7]: 249 (inactive)
- fold change ([8]; stronger effect = lower value, cell number ratio, induced over uninduced): 0.969 (inactive)
- fold change [8, 20]: 0.736
- cell count [8, 21]: 8740
- cell count [8, 22]: 9020
- z-score [9]: -1.23 (inactive)
- log fold change Tl+ flux [10]: -0.103 (inactive)
- log fold change Tl+ flux [11]: 0.0598 (inactive)
- log fold change Tl+ flux [12]: -0.0567 (inactive)
- log fold change Tl+ flux [13]: -0.0725 (inactive)
- log fold change Tl+ flux [14]: 0.0857 (inactive)
- log fold change Tl+ flux [15]: -0.0506 (inactive)
- log fold change Tl+ flux [16]: 0.0796 (active)
- log fold change Tl+ flux [17]: 0.137 (active)
- log fold change Tl+ flux [18]: 0.0271 (inactive)

Structure (SMILES): CCN(C(C)=O)c1cccc(-c2ccnc3c(C#N)cnn23)c1
- parasite load remaining [1]: 67.8% (inactive)
- viability [1]: 71%
- fluorescence ratio [2]: 0.96 (inactive)
- inhibition [3]: -1.97% (inactive)
- inhibition [4]: -3.54% (inactive)
- fluorescence ratio [5]: 0.98 (inactive)
- z-score [6]: -0.583 (inactive)
- mean signal [7]: 228 (inactive)
- red/green cell ratio (normalised) ([19]; actives lie on both sides): 1.11 (inactive)
- normalised cell number ([19]; measured here: epithelial PC-3E GFP cell survival): 1.1
- normalised cell number ([19]; measured here: mesenchymal TEM4-18 mCherry cell survival): 1.22
- fold change ([8]; stronger effect = lower value): 0.85 (inactive)
- fold change [8, 20]: 1.13
- cell count [8, 21]: 8990
- cell count [8, 22]: 10600
- z-score [9]: 0.945 (inactive)

Structure (SMILES): CC12CCC(=O)C=C1CCC1C2CCC2(C)C(O)CCC12 (stereo unspecified)
- parasite load remaining [1]: 38.7% (inactive)
- viability [1]: 100%
- fluorescence ratio [2]: 0.97 (inactive)
- inhibition [3]: -3.18% (inactive)
- inhibition [4]: -3.53% (inactive)
- fluorescence ratio [5]: 1.01 (inactive)
- fold change ([8]; stronger effect = lower value): 0.96 (inactive)
- fold change [8, 20]: 2.43
- cell count [8, 21]: 9970
- cell count [8, 22]: 10400
- z-score [9]: -0.235 (inactive)
- log fold change Tl+ flux [10]: 0.0199 (inactive)
- log fold change Tl+ flux [11]: 0.0232 (inactive)
- log fold change Tl+ flux [12]: 0.032 (inactive)
- log fold change Tl+ flux [13]: -0.0491 (inactive)
- log fold change Tl+ flux [14]: -0.042 (inactive)
- log fold change Tl+ flux [15]: 0.011 (inactive)
- log fold change Tl+ flux [16]: 0.00563 (inactive)
- log fold change Tl+ flux [17]: 0.059 (inactive)
- log fold change Tl+ flux [18]: -0.0485 (inactive)
